Screening data deposited in PubChem BioAssay by The Scripps Research Institute Molecular Screening Center.
hgDAF12 agonist = agonists of H. glycines DAF-12 nuclear receptor | 370,000 tested, 1.8% active | HEK293 GAL4-hgDAF12 UAS-luciferase reporter, agonist luminescence; normalized to butyrate control | activation, % at 6.8 µM;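 active = activation above a cutoff set at the mean of all screened compounds plus 3 SD, cut at about 10% in these data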
DAX1 inh-1 = blocks DAX1 repression of SF-1 activated StAR promoter; HEK293T StAR-luciferase reporter, SF-1/DAX-1 repression relief; inhibition, % at 6.8 µM; 370,000 tested, 1.1% active; AID 652010;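 active = inhibition above the mean over all tested compounds plus 3 SD, cut at about 3.6% in these data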;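 note: higher inhibition means more luminescence from relief of DAX-1 repression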
DAX1 inh-2 = inhibits human nuclear receptor DAX1; HEK293 Gal4-DAX1 luciferase reporter, luminescence; P51843; inhibition, % at 6.75 µM; AID 504766; 340,000 tested, 0.99% active;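 active = inhibition above the mean over all tested compounds plus 3 SD, cut at about 4.2% in these data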;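 note: inhibition shows as a rise in luminescence from relieved DAX1 repression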
Target sequence (P51843 207-470 limits assumed): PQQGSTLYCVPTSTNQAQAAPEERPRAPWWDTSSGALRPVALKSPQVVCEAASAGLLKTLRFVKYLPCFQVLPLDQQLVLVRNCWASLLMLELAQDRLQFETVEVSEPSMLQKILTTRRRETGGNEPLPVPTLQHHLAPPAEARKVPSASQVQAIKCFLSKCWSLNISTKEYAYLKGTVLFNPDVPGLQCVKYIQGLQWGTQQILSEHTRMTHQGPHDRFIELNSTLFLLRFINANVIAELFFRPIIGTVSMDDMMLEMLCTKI
Wee1 stabilizer = inhibitors of human Wee1 degradation | reporter increase, % at 5 µM | HeLa Luc-Wee1K328M stability, luciferase luminescence; 100% = proteasome inhibitor MG132 effect | P30291 | 220,000 tested, 1.2% active | AID 1321;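 active = activation above the mean of all tested compounds plus 3 SD, set per screening run, cut at about 8.8% in these data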;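 note: cells exposed to compound for 20 h before luminescence read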
ssDAF12 agonist = activators of S. stercoralis DAF-12 nuclear receptor | activation, % at 6.8 µM | AID 652126 | 370,000 tested, 1% active | HEK293 ssDAF-12/GRIP1 lit1-tk-luc reporter, luminescence; % of 3 µM dafachronic acid response;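 active = activation above the mean over all tested compounds plus 3 SD, cut at about 0.9% in these data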
hcDAF12 agonist = H. contortus DAF-12 activation, primary screen. HEK293 hcDAF-12 lit1-tk-luc reporter, luminescence; 0% DMSO, 100% Δ7-dafachronic acid. activation, % at 6.8 µM. 370,000 tested, 1.4% active;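 active = activation above the mean of all tested compounds plus 3 SD, cut at about 5.5% in these data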
hgDAF12 conf = confirmation of H. glycines DAF-12 agonists; shares compounds with hgDAF12 agonist; HEK293 GAL4-hgDAF12 luciferase reporter, agonist mode; percent of butyrate response; activation, % at 6.8 µM; 3,300 tested, 80% active;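 active = mean activation over triplicate wells above the hit cutoff derived from the earlier primary screen, cut at about 11% in these data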
LXRb DAF12 ctr = counter-screen for DAF-12 agonists: agonists of human LXR-beta. shares compounds with hgDAF12 agonist. HEK293 Gal4-LXR luciferase reporter, 24 h. activation, % at 6.8 µM. 3,300 tested, under 10 active. AID 743051;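 active = mean activation of the triplicate above a set limit carried over from the primary screen, none filed active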
Target sequence (P55055 whole entry, looked up, the tested form may be a part): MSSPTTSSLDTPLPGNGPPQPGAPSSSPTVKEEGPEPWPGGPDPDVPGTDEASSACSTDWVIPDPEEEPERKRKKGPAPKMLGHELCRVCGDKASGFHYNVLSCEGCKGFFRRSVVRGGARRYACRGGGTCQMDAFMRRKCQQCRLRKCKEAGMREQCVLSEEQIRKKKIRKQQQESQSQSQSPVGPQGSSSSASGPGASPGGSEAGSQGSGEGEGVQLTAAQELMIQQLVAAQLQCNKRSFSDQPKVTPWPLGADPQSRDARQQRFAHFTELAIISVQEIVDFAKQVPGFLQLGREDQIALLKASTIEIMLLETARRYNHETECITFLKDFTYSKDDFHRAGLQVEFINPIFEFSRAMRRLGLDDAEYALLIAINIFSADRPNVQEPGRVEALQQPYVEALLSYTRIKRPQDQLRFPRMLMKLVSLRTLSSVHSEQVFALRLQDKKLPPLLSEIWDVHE
Large screens that a line does not name were inactive (follow-up assays come after a bar, where shown). Most compounds without a hit are left out; they make up all but 4.6% or so of the library.

COc1ccc(N2C(=O)C(CC(=O)Nc3ccccc3)N(CCc3ccc(OC)c(OC)c3)C2=O)cc1 (centres undefined)	none
Cc1cc(C)n(-c2nnc(NC34CC5CC(CC(C5)C3)C4)nn2)n1	hgDAF12 agonist 13 | hgDAF12 conf 15 | LXRb DAF12 ctr inactive
O=C(Nc1nccs1)c1ccc(-c2ccc([N+](=O)[O-])cc2)o1	hgDAF12 agonist 18.1 | hgDAF12 conf 11.6 | LXRb DAF12 ctr inactive
Nc1ccc(CCc2nc3ccccc3o2)cc1	hgDAF12 agonist 13.5 | hgDAF12 conf 13.1 | LXRb DAF12 ctr inactive
CN(C)C=Nc1ccc([N+](=O)[O-])c2ccccc12	none (no result: Wee1 stabilizer)
O=C(O)C1(C(=O)O)CCC2(CCCCC2)CC1	none (no result: Wee1 stabilizer)
O=S(=O)(NC(CO)Cc1ccccc1)c1cc(Cl)ccc1F (centres undefined)	none (no result: Wee1 stabilizer)
CC(Cc1ccco1)NC(=O)c1ccc(C(F)(F)F)cc1 (centres undefined)	hgDAF12 agonist 13.8, ssDAF12 agonist 1.0 (no result: Wee1 stabilizer) | hgDAF12 conf 15.7 | LXRb DAF12 ctr inactive
O=C(c1ccc(-c2ccc(Cl)cc2Cl)o1)N1CCOCC1	hgDAF12 agonist 18, DAX1 inh-2 4.4 | hgDAF12 conf 12 | LXRb DAF12 ctr inactive
Cc1cccc(-n2ncc3c(N(C)Cc4ccccc4)ncnc32)c1	hgDAF12 agonist 15.5, DAX1 inh-1 4.0 (no result: Wee1 stabilizer) | hgDAF12 conf 14.4 | LXRb DAF12 ctr inactive
NC(N)=NCCCS(=O)(=O)Nc1ccc(Nc2c3ccccc3nc3cc([N+](=O)[O-])ccc23)cc1	none (no result: Wee1 stabilizer)
O=C(Nc1ccc(Br)cc1)c1ccccc1Br	hgDAF12 agonist 13, DAX1 inh-2 4.9 (no result: Wee1 stabilizer) | hgDAF12 conf 16 | LXRb DAF12 ctr inactive
O=C(Cc1cccc(NC(=O)C2CCCN(C(=O)C3CCCC3)C2)c1)Nc1cccc(C(=O)N2CCOCC2)c1 (centres undefined)	none (no result: Wee1 stabilizer)
Cc1cc(C)n(-c2nnc(NC(C)(C)C)nn2)n1	none
O=C(Nc1ccc(OC(F)(F)F)cc1)Nc1c(-c2ccc(F)cc2)nc2ncccn12	none (no result: DAX1 inh-2, Wee1 stabilizer)
CC(C)(C)c1ccc(C(=O)Nc2cccnc2)cc1	hgDAF12 agonist 15.6, ssDAF12 agonist 1.5, hcDAF12 agonist 5.9 (no result: Wee1 stabilizer) | hgDAF12 conf 13.2 | LXRb DAF12 ctr inactive
N#CCc1ccc(-c2cccc3nccn23)cc1	none (no result: DAX1 inh-2, Wee1 stabilizer)
COC(=O)C1CN(Cc2ccc(OC)cc2)CCS(=O)(=O)N1Cc1ccc(C)cc1 (centres undefined)	none (no result: DAX1 inh-2, Wee1 stabilizer)
COc1ccc(CN2CCNC(=O)C2CC(=O)N(C)C2CCCCC2)cc1OC (centres undefined)	none (no result: Wee1 stabilizer)
COc1ccc(S(=O)(=O)N(C)C[C@H]2Oc3c(cccc3N(C)C)C(=O)N([C@H](C)CO)C[C@@H]2C)cc1	none (no result: Wee1 stabilizer)
CCOC(=O)c1c(C)[nH]c(C)c1C(=O)CSc1nnc(-c2ccc(OC(F)F)cc2)o1	none
Cc1ccc(-c2cc(C(=O)Nc3cccnc3)[nH]n2)c(O)c1C	hgDAF12 agonist 14.2, DAX1 inh-2 5.7 | hgDAF12 conf 16.4 | LXRb DAF12 ctr inactive
O=C(O)Cn1cc(/C=c2/sc3nc4ccccc4n3c2=O)c2ccccc21	hgDAF12 agonist 17.2, hcDAF12 agonist 5.9 | hgDAF12 conf 11.4 | LXRb DAF12 ctr inactive
CNc1oc(/C=C/c2ccccc2)nc1C#N	hgDAF12 agonist 13.4, ssDAF12 agonist 1.6 | hgDAF12 conf 17.6 | LXRb DAF12 ctr inactive
O=P(OC1CCCCC1)(OC1CCCCC1)C(O)c1ccccc1 (centres undefined)	none
O=C(NCCSc1ccccc1)c1ccccc1F	hgDAF12 agonist 13, hcDAF12 agonist 5.8 (no result: Wee1 stabilizer) | hgDAF12 conf 13 | LXRb DAF12 ctr inactive
Cc1ccc(-c2nc(-c3ccncc3)no2)cc1Cl	none (no result: Wee1 stabilizer)
C=C(C)/C=C1/CN(Cc2ccc3c(c2)OCO3)C(=N)N1C(=O)OCc1ccccc1	none (no result: DAX1 inh-2, Wee1 stabilizer)
N/C(=N\OC(=O)c1ccc2c(c1)OCO2)c1cccnc1	hgDAF12 agonist 13.7, ssDAF12 agonist 1.1 | hgDAF12 conf 11.4 | LXRb DAF12 ctr inactive
COc1ccc(NC(=S)N/C(=N/CS(=O)(=O)c2ccccc2)c2ccccc2)cc1	hgDAF12 agonist 13.8 | hgDAF12 conf inactive | LXRb DAF12 ctr inactive
CCCn1c(C)cc(C(=O)CN2C(=O)NC3(CCCCCC3)C2=O)c1C	hgDAF12 agonist 16 (no result: Wee1 stabilizer) | hgDAF12 conf inactive | LXRb DAF12 ctr inactive
CN1CCCC1CCNc1ccc2c(=O)c3ccccc3oc2c1 (centres undefined)	hgDAF12 agonist 14 (no result: Wee1 stabilizer) | hgDAF12 conf 15 | LXRb DAF12 ctr inactive
Cc1cccc(Cn2cc(COC(=O)NCC(C)C)nn2)c1	none (no result: DAX1 inh-2, Wee1 stabilizer)
CCOC(=O)c1ccc(Nc2ncnc3ccccc23)cc1	none
O=[N+]([O-])c1nccn1CC(O)CCN1CCOCC1 (centres undefined)	none (no result: DAX1 inh-2, Wee1 stabilizer)
COc1ccccc1C1CC(c2ccc(Br)cc2)=NN1C(=O)c1cccnc1 (centres undefined)	none
Cc1ccc(NC(=S)c2nc3ccccc3[nH]2)cc1	hgDAF12 agonist 14, ssDAF12 agonist 1.0, hcDAF12 agonist 6.5 | hgDAF12 conf 17 | LXRb DAF12 ctr inactive
CN(C)c1cccc(C(=O)NNC(=O)CN2C(=O)C3CC=CCC3C2=O)c1 (centres undefined)	hgDAF12 agonist 14, DAX1 inh-2 5.7 (no result: Wee1 stabilizer) | hgDAF12 conf inactive | LXRb DAF12 ctr inactive
O=C(O)c1ccc(N=Nc2c(O)[nH]c3cc(Cl)ccc23)cc1	hgDAF12 agonist 17.0, DAX1 inh-1 3.7, DAX1 inh-2 6.4, Wee1 stabilizer 12.1 | hgDAF12 conf 19.3 | LXRb DAF12 ctr inactive
C[C@@H]1ON(C)[C@H]2C[C@H]3c4cc(-c5cc6ccccc6o5)ccc4CCN3C[C@@H]12	hgDAF12 agonist 13, DAX1 inh-1 3.7 (no result: DAX1 inh-2, Wee1 stabilizer) | hgDAF12 conf inactive | LXRb DAF12 ctr inactive
COc1ccc(NC(=O)O/N=C/c2ccc(Br)cc2)cc1	none (no result: Wee1 stabilizer)
Cc1nc2ccc(NC(=O)Cc3ccc(Br)cc3)cc2s1	none
Nc1nc2ccc(-c3nc4ccccc4o3)cc2s1	hgDAF12 agonist 14 | hgDAF12 conf 13 | LXRb DAF12 ctr inactive
CCN(CC)CC(O)CNc1ccnc2c(Cl)ccc(Cl)c12 (centres undefined)	hgDAF12 agonist 13.5 (no result: Wee1 stabilizer) | hgDAF12 conf inactive | LXRb DAF12 ctr inactive
O=C(NC1CCCCN(Cc2cccc(C(F)(F)F)c2)C1=O)c1cccc(F)c1 (centres undefined)	none (no result: DAX1 inh-2, Wee1 stabilizer)
Cc1ccc(-c2nc(-c3ccncc3)no2)cc1C	hgDAF12 agonist 18 (no result: Wee1 stabilizer) | hgDAF12 conf 19 | LXRb DAF12 ctr inactive
c1ccc(CSc2ccc(-c3cccs3)nn2)cc1	hgDAF12 agonist 14, DAX1 inh-1 4.3 | hgDAF12 conf 15 | LXRb DAF12 ctr inactive
O=C(NNC(=S)NCc1ccccc1)c1cccnc1	none (no result: Wee1 stabilizer)
O=C(NCc1ccccc1)c1cc(C2CCCCN2S(=O)(=O)c2cccc3cccnc23)on1 (centres undefined)	none (no result: DAX1 inh-2, Wee1 stabilizer)
